# Compound activity deposited in PubChem BioAssay by several laboratories.
# Mdm2 MdmX PPI: human Mdm2/MdmX binding inhibition; O15151+Q00987; SaOS-2 split-luciferase Mdm2/MdmX complementation, luminescence; inhibition, % at 8 µM; 3% of 330,000 active; AID 485346;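 active means inhibition of at least 50% at 8 µM in the primary screen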
# NTR1 ag: NTR1 (human) agonism | P30989 | NTR1-U2OS beta-arrestin-GFP spot imaging, agonist mode | activation, % at 20 µM | 0.17% of 330,000 active | AID 493036;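 active means activation at or above 40% of the spot to cytoplasm intensity ratio, with at least 20 cells analyzed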;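 further: 0% = DMSO without peptide and 100% = 100 nM NTR1 peptide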
# Target sequence (P30989 whole entry, looked up): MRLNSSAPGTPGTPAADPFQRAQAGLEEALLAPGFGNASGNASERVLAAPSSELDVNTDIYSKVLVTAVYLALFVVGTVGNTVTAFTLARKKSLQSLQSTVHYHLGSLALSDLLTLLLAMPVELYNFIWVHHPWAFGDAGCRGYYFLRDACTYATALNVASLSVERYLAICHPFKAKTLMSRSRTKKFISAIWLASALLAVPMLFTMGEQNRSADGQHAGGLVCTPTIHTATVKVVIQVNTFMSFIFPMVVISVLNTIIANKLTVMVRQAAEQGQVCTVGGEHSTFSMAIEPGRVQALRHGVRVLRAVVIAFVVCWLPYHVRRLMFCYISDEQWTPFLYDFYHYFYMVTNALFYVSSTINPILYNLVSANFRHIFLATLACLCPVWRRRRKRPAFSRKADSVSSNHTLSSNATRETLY
# A1 inh: inhibitors of the anti-apoptotic protein A1, read as caspase activation. AID 2462. caspase activation, % (no concentration beside the values). MEF A1-2A-BIM cells, Caspase-Glo 3/7 luminescence, 3 h; percent of clofoctol response, vehicle zero. 0.066% of 330,000 active;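 active means over half of replicate activation scores above 10%, or exactly half above 10 with the replicate mean above 10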
# Jurkat NFkB inh: lowers PMA/ionomycin-induced NF-kB signal in Jurkat cells | PMA/ionomycin-induced NF-kB luciferase reporter, luminescence | inhibition, % at 4 µM | 0.53% of 330,000 active; in the data active means inhibition above about 50%
# Beta apoptosis: beta cell apoptosis inhibition; INS-1E cytokine-induced death, ATP luminescence, 48 h; percent of positive-control rescue, neutral wells zero; protection from apoptosis, % (test concentration not listed); 0.8% of 300,000 active; AID 435005;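 active means Every replicate reaches about 75%, or at least half do and their mean reaches it too, limit read from the data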;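 further: 0% = cytokine-treated negative control wells and 100% = positive control rescue; higher means more ATP so stronger rescue from cytokine killing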
# 697 NFkB inh: lowers PMA/ionomycin-induced NF-kB signal in 697 B cells. AID 435022. inhibition, % at 4 µM. 697 B-cell NF-kB luciferase reporter, 16 h. 0.33% of 330,000 active; in the data active means inhibition above about 35%
# Mdm2 MdmX conf: human Mdm2/MdmX binding inhibition, confirmed. shares compounds with Mdm2 MdmX PPI. luminescent assay. inhibition, % at 8 µM. 55% of 10,000 active; in the data active means inhibition above about 40%
# Full FLuc ctr: counter-screen for Mdm2/MdmX inhibitors: full-length luciferase; shares compounds with Mdm2 MdmX PPI; SaOS-2 full-length luciferase counterscreen, luminescence; inhibition, % at 8 µM; 77% of 6,200 active;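 active means mean inhibition at 8 µM reaching about 37%, which flags the compound as non-specific, limit read from the data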;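 further: p53-null SaOS-2 cells with luciferase driven by a doxycycline-inducible promoter; compound on cells about two nights before reading with doxycycline added after day one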
# Starred values were filed as active, the others as inactive; . = not tested or not shown; + = active, no number. Most compounds without a hit are left out; they make up all but 3.8% or so of the library.
SMILES,Mdm2 MdmX PPI,NTR1 ag,A1 inh,Jurkat NFkB inh,Beta apoptosis,697 NFkB inh,Mdm2 MdmX conf,Full FLuc ctr
C#CCOCCOCCOCCNc1nc(N2CCN(C(=O)CCCCCCCCCCNC(=O)[C@H](CCCCN)n3cc(C)nn3)CC2)nc(N2CCN(C(=O)CCCCCCCCCCNC(=O)[C@@H]([C@H](C)CC)n3cc(CCCCCN)nn3)CC2)n1,100*,15,2,9,94*,-25,100*,21
CCOC(=O)c1c(-c2ccc(C)o2)csc1NC(=O)COC(=O)c1ccc(NC(N)=O)cc1,69*,24,0,-10,1,1,15,.
CC(=O)c1ccccc1OCCOc1ccccc1C(C)=O,-16,0,-1,-2,.,-15,.,.
COc1ccc(-c2nn(-c3ccccc3)cc2/C=N/N2C(=O)CSC2=S)cc1,97*,22,-1,-15,106*,-17,31,.
CC1(C)Cc2c(sc(NC(=O)c3ccc4c(c3)OCCO4)c2C(N)=O)C(C)(C)N1,26,0,-1,4,-11,10,.,.
COC(=O)c1cc2ccsc2n1Cc1nc(-c2ccc(OC)cc2)oc1C,60*,2,0,7,.,-6,6,.
CN1CCN(C(=O)c2ccc3c(Cl)c4c(nc3c2)CCCC4)CC1,19,1,-1,-14,-4,-11,.,.
COc1cc(NC(=O)c2ccccc2)c(OC)cc1NC(=O)CSc1[nH]c(=O)cc(C)c1C#N,84*,0,0,23,4,0,34,.
COc1ccc(-c2ccc3c(c2)S(=O)(=O)c2cccc(C(=O)NCCOc4ccccc4)c2C3=O)cc1OC,76*,13,2,0,12,12,27,.
CCCCCc1ccc(OCCCC[n+]2ccccc2)c(CCCCC)c1,87*,2,0,45,87*,13,77*,25
O=C1/C(=C/c2ccccc2Cl)SC(=S)N1CCCC(=O)N(CCO)c1ccccc1,98*,30,0,20,.,15,15,.
CCCCn1c(-c2ccc(F)c(F)c2)nc2cc3[nH]c(=O)c(C(C)C)nc3cc21,34,13,0,0,13,5,.,.
N#CC(C#N)=c1ccc2c(c1)NC1(CCCCC1)N=2,71*,-1,-1,43,20,-38,50*,20
O=C(Nc1ccc2c(c1)OCCO2)c1cnn(-c2ccccc2)n1,-156,1,-3,-61,-4,-6,.,.
N#CC(C(=O)Nc1ccc(Cl)c(Cl)c1)=C1Nc2ccccc2N1,59*,6,1,3,14,-12,31,37*
COc1ccc(C(CCNCc2ccc(OC)c(OC)c2)c2ccc(F)cc2)cc1 (centres undefined),43,5,0,12,-11,-4,.,.
O=C1C(Nc2cccc(O)c2)=C(N2CCCCC2)C(=O)c2ccccc21,32,0,-3,-5,.,-17,.,.
COc1cccc(-n2c(SCC(=O)N3CCc4ccccc43)nnc2-c2c[nH]c3ccccc23)c1,75*,8,0,-5,69,2,49*,83*
O=c1c2ccccc2[nH]c(=S)n1CCN1CCCCC1,17,0,0,-6,2,-5,.,.
COc1ccc2c(CC(=O)Nc3ncc(C)s3)coc2c1,66*,0,-1,-54,40,-40,66*,+
Nc1[nH]n2c(=O)cc(-c3ccccc3)nc2c1N=Nc1ccc(S(N)(=O)=O)cc1,19,2,-1,3,4,22,.,.
S=C(Nc1ccccc1)Nc1nc2ccccc2n1CCOc1ccc(Br)cc1,95*,1,1,6,41,-3,36,.
O=C(Nc1nc2ccccc2n1CCOc1ccccc1)c1ccco1,53*,3,-1,-4,21,-23,26,.
COc1ccccc1/C=N/NC(=O)c1ccc(NC(=O)c2cccc([N+](=O)[O-])c2)cc1,-6,1,0,-15,0,11,.,.
